Assay outcomes deposited in PubChem by National Center for Advancing Translational Sciences (NCATS).
15-hLO inh: 15-hLO (ALOX15) enzyme inhibition | P16050 | purified 15hLO-1, xylenol orange hydroperoxide absorbance | Potency, µM (titrated, usually from 57.1 µM), usual class: inhibitors | 74,000 compounds, 1.4% hits; also: nearly all actives have a fitted effect of over 55% in size
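Inhibition is scored from a chromogenic endpoint. After 15 min enzyme-compound contact, arachidonic acid (50 uM final) reacts 6 min with 40 nM 15hLO-1 at room temperature, then Fe-XO reagent is added for 30 min and absorbance ratio recorded.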
Tau filament bind: tau filament binding; recombinant tau filaments, thioflavin S fluorescence, 15 h; filaments grown with octadecylsulfate alongside compound; Potency, µM (titrated, usually from 57.1 µM); 71,000 compounds, 2% hits; P10636; AID 596;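 also: actives lower thioflavin S fluorescence by blocking filaments or displacing dye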
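Assay mix: 1 uM His-tagged tau, 30 uM sodium octadecylsulfate, thioflavine S dye in HEPES/NaCl/DTT buffer. Compound is added prior to the inducer. Fluorescence after 15 h at 37 C.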
Epigenetic mod: epigenetic modulators derepressing GFP locus in mouse cells | Potency, µM (doses to about 46.1 µM) | mouse C127i GFP locus derepression, cytometry, 30 h | 68,000 compounds, 0.09% hits
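Derepression screen: silenced CMV-GFP reporter in murine C127i cells, 30 h compound incubation at 37 C, washed cells imaged by laser-scanning cytometer to enumerate GFP-expressing objects of 20 to 120 um.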
HBB splice mod: alters splicing of the hemoglobin beta chain; HBB splicing reporter cell assay, activation; EGFP reporter with mutant IVS2-654 intron; response scale: normalised to 500 nM splice-correcting PNA; Potency, µM (highest dose often 46.1 µM), actives largely listed as activators; 65,000 compounds, 0.06% hits; AID 925
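HeLa cells stably expressing EGFP interrupted by mutant beta-globin intron 2 (IVS2-654), 500/well in 2% FCS. Treated with compound for 2 days at 37C. Splicing correction scored as total well GFP intensity (488 nm excitation, 500-520 nm emission); 500 nM antisense PNA served as control.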
Ub-GFP proteasome: ubiquitin-GFP accumulation via proteasome inhibition; Ubiquitin-GFP reporter cells, proteasome inhibition, GFP fluorescence; response scale: untreated = 0%, 10 µM MG-132 = 100%; Potency, µM (highest dose often 45.9 µM), hits mostly activators; 67,000 tested, under 10 active; AID 526; active = well fitted activation curve with a large enough effect, not every such curve was filed as active; inconclusive = small, poorly fitted or top-dose-only effect, or another doubt; inactive = no such curve, though single readings can be large or run the other way
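Proteasome block read as GFP accumulation: ubiquitin(G76V)-GFP U2OS cells exposed to compound (2.9 nM–46 uM) for 4 hr at 37 C. Normalization used untreated cells as 0% and 10 uM MG-132 as 100%; concentration-response curves fitted.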
15-hLO-2 inh: blocks human 15-lipoxygenase 2 activity. Potency, µM (doses to about 57.1 µM), actives largely listed as inhibitors. 110,000 compounds, 0.56% hits. purified 15hLO-2, xylenol orange hydroperoxide absorbance. O15296. AID 881; also: nearly all actives have a fitted effect of over 60% in size
Target sequence (O15296 whole entry, looked up): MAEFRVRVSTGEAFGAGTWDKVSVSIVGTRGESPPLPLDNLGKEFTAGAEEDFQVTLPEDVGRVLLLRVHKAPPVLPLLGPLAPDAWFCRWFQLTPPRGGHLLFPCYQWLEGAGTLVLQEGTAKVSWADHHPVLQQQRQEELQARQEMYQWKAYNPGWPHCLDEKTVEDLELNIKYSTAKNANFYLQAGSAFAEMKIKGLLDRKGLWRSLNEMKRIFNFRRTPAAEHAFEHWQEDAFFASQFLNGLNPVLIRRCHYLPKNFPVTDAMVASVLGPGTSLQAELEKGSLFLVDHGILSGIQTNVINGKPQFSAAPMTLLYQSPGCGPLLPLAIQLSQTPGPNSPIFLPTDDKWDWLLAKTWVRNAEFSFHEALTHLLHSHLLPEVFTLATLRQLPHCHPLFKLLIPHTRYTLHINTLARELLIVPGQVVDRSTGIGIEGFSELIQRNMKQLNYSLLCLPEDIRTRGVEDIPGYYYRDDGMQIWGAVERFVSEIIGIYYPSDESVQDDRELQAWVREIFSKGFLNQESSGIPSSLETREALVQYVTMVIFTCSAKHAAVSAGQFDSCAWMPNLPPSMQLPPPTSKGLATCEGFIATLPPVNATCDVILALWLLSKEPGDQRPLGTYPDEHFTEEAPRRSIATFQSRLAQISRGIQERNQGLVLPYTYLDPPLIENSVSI
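Screening format was qHTS against 50 nM purified 15hLO-2 in Hepes pH 7.5 with detergent. Activity follows hydroperoxide formation from 45 uM arachidonic acid, measured as 573:405 nm absorbance ratio of the ferric-xylenol orange complex.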
Numbers stand for hits; [ ] = dose if it differs, or a comment. This is a sample that favours compounds with a hit; in the whole collection about 2.3% have one here. Unless noted, calls follow the shape of the dose curve; as a rule, active = well fitted curve in the direction sought with a large enough effect; inconclusive = small, poorly fitted or top-dose-only effect, or another doubt; inactive = no such curve, though single readings can be large; an effect the other way counts as inactive or inconclusive.

How did CSC1=C(C#N)C(c2ccc(C(C)C)cc2)CC(=O)N1 (centres undefined) do in these assays?
15-hLO-2 inh: inactive

What do the screens show for `CSc1ccccc1C(=O)NCC1CCCO1` (centres undefined)?
15-hLO-2 inh: inactive

How did Oc1ccc([C@@H]2CNCc3sccc32)cc1O do in these assays?
15-hLO inh: inconclusive; Tau filament bind: inactive; Epigenetic mod: inactive; HBB splice mod: inactive; Ub-GFP proteasome: inactive; 15-hLO-2 inh: inconclusive

What do the screens show for `CCN(/C=N/c1sc2c(c1C#N)CCCCC2)CC`?
15-hLO-2 inh: inactive

What do the screens show for `COc1cc(OC)c(C2CC(=O)N3CN(c4ccccc4C)CSC3=C2C#N)cc1OC` (centres undefined)?
15-hLO inh: inconclusive; Tau filament bind: inactive; Epigenetic mod: inactive; HBB splice mod: inactive[0.369 µM]; Ub-GFP proteasome: inactive; 15-hLO-2 inh: inconclusive

How did CCOc1ccc(-n2c(-c3ccco3)n[nH]c2=S)cc1 do in these assays?
15-hLO inh: 32µM; Tau filament bind: inactive; Epigenetic mod: inactive; HBB splice mod: inactive[0.369 µM]; 15-hLO-2 inh: inconclusive

What do the screens show for `O=C1Nc2ccc(I)cc2/C1=C/c1cc(Br)c(O)c(Br)c1`?
15-hLO inh: 12.6µM; Tau filament bind: 1µM; Epigenetic mod: inactive; HBB splice mod: inconclusive; Ub-GFP proteasome: inactive; 15-hLO-2 inh: inconclusive

What do the screens show for `COC(=O)c1ccc2ncccc2c1`?
15-hLO inh: 7.94µM; Tau filament bind: inactive; Epigenetic mod: inactive; HBB splice mod: inactive; Ub-GFP proteasome: inactive; 15-hLO-2 inh: inactive

Results for O=C1c2ccccc2C(O)(O)[C@@]1(O)[C@]1(O)C(=O)c2ccccc2C1(O)O ?
15-hLO inh: inactive[11.4 µM]; Tau filament bind: inactive[11.4 µM]; Epigenetic mod: inactive[9.22 µM]; HBB splice mod: inactive[9.22 µM]; Ub-GFP proteasome: inactive[9.17 µM]; 15-hLO-2 inh: inactive[11.4 µM]

Results for O=C1OC(=O)[C@@H]2[C@@H]1[C@@H]1CC[C@H]2O1 ?
15-hLO inh: inactive; Tau filament bind: inactive; Epigenetic mod: inactive[9.22 µM]; HBB splice mod: inactive; Ub-GFP proteasome: inactive; 15-hLO-2 inh: inactive

What do the screens show for `CN(C)CCNS(=O)(=O)N(C)C`?
15-hLO inh: inactive[11.4 µM]; Tau filament bind: inactive[11.4 µM]; Epigenetic mod: inactive[9.22 µM]; HBB splice mod: inactive[9.22 µM]; Ub-GFP proteasome: inactive[9.17 µM]; 15-hLO-2 inh: inactive[11.4 µM]

Results for CNC(=O)[C@H](C)/C=C(\c1cccnc1)C(NC(=O)OCc1ccccc1)c1ccc(C(=O)OC)cc1 (some centres undefined) ?
15-hLO inh: inactive; Tau filament bind: inactive; HBB splice mod: inactive; 15-hLO-2 inh: inactive

Results for CCOc1ccc(-c2nc(=S)[nH][nH]2)cc1 ?
15-hLO inh: 25.1µM; Tau filament bind: inactive; Epigenetic mod: inactive; HBB splice mod: inactive; Ub-GFP proteasome: inactive; 15-hLO-2 inh: inconclusive

Results for O=S(=O)(O)c1ccc(NN(c2c(O)ccc3ccccc23)S(=O)(=O)O)cc1 ?
15-hLO inh: inactive[11.4 µM]; Tau filament bind: inactive[11.4 µM]; Epigenetic mod: inactive[9.22 µM]; HBB splice mod: inactive[9.22 µM]; Ub-GFP proteasome: inactive[9.17 µM]; 15-hLO-2 inh: inactive[11.4 µM]

How did COc1ccc(N2C(=O)CC(Nc3ccc(N4CCOCC4)cc3)C2=O)c(OC)c1 (centres undefined) do in these assays?
15-hLO inh: inconclusive; Tau filament bind: inconclusive; Epigenetic mod: inactive; HBB splice mod: inactive; Ub-GFP proteasome: inactive; 15-hLO-2 inh: 31.6µM

What do the screens show for `O=C(C1=C(O)C(=O)N(Cc2ccco2)C1c1cccnc1)c1cc2ccccc2o1` (centres undefined)?
15-hLO inh: 16µM; Tau filament bind: inactive; Epigenetic mod: inactive; HBB splice mod: inactive; Ub-GFP proteasome: inactive; 15-hLO-2 inh: inactive

What do the screens show for `O=C(O)CCc1c2ccc(=O)c(O)c-2oc2c(O)c(O)ccc12`?
15-hLO inh: 3.16µM; Tau filament bind: 3.16µM; Epigenetic mod: inactive[9.22 µM]; HBB splice mod: inactive[9.22 µM]; Ub-GFP proteasome: inactive[9.17 µM]; 15-hLO-2 inh: inconclusive

What do the screens show for `Nc1nc(Nc2ccccc2)nc2c1ncn2[C@@H]1O[C@@H](CO)[C@H](O)[C@@H]1O`?
15-hLO inh: inactive; Tau filament bind: inactive; Epigenetic mod: inactive; HBB splice mod: inactive; Ub-GFP proteasome: inactive; 15-hLO-2 inh: inactive

What do the screens show for `Fc1ccc(-c2nnc3ccc(N4CCc5ccccc5C4)nn23)cc1`?
15-hLO inh: 25.1µM; Tau filament bind: inactive; Epigenetic mod: inactive; HBB splice mod: inactive; Ub-GFP proteasome: inactive; 15-hLO-2 inh: inactive

What do the screens show for `CCOc1ccccc1NS(=O)(=O)c1cccc2nsnc12`?
15-hLO-2 inh: inactive
